Compound activity deposited in PubChem by several laboratories.
Rows were chosen to be rich in hits. Some 27% of all compounds tested hit in one or more screens of this group.
CYP2C19 inh = blockers of cytochrome P450 2C19 activity – biochemical, luminescence, ADME assay, primary screen | P33261 | CYP2C19 Supersomes, luciferin-H EGE luminescence, 30 min | inhibition, % at 5 µM | 21% of 96,000 active | AID 778, 2007;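 active = CYP2C19 inhibition above a set limit at 5 µM in the primary screen, cut at about 50% in these data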;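 also: plate controls were negative control wells for no effect and 2.5 mM tranylcypromine positive control for full effect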
Target sequence (P33261 whole entry, looked up): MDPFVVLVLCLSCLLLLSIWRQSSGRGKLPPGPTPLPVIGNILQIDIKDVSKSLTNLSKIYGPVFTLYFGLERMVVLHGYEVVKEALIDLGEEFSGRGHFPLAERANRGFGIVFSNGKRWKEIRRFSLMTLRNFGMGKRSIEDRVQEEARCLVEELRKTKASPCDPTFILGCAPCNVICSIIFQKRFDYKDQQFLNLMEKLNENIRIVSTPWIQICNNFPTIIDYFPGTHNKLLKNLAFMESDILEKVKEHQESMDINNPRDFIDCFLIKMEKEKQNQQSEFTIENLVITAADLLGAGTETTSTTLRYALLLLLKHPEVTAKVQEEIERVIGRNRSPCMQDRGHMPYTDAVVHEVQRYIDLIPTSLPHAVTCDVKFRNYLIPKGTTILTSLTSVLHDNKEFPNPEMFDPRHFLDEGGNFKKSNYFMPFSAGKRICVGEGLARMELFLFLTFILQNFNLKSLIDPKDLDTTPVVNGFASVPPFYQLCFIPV
CYP2C19 act = human CYP2C19 activators, primary screen, biochemical, luminescence | recombinant CYP2C19, luciferin-H EGE luminescence; hits give high values; 0 = fully inhibited enzyme, 1 = untreated enzyme | activation factor at 5 µM | 96,000 tested, under 10 active;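 active = activation factor of at least 2 at 5 µM in the primary screen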;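 also: 0 = wells with 2.5 mM tranylcypromine and 1 = vehicle-only wells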
CYP2C9 act = human CYP2C9 activators, primary screen, biochemical, luminescence; Cytochrome P450 2C9 (Homo sapiens), P11712; recombinant CYP2C9, luciferin-H conversion; hits give high values; factor 1 = untreated enzyme, 0 = blocked; activation factor at 5 µM; 1.4% of 96,000 active; AID 1024, 2008;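 active = activation factor of 2 or more for CYP2C9 at a 5 µM dose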;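 also: 0 = sulfaphenazole-blocked wells and 1 = vehicle-only wells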
Cav3 T inh = Cav3.2 calcium influx blockers – cell-based, Fluo-4 calcium fluorescence, FDSS, MLSMR library, primary screen. Cav3.2-expressing cells; hits give low values. B-score at 10 µM. 4% of 100,000 active. AID 449739, 2010;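 active = single-dose well whose peak fluorescence ratio is a statistical outlier from its plate by either plate-standardised score or position-corrected B-score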
CYP2C9 inhib = blockers of cytochrome P450 2C9 activity – biochemical, luminescence, ADME assay, primary screen. 20% of 96,000 active. inhibition, % at 5 µM. AID 777, 2007. P11712. CYP2C9 Supersomes, luciferin-H conversion;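 active = blocking of liver enzyme CYP2C9 beyond about 50% at 5 µM, limit read from the data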
* = called active by the depositor; · = not tested or not shown.

SMILES | CYP2C19 inh | CYP2C19 act | CYP2C9 act | Cav3 T inh | CYP2C9 inhib
O=C(Oc1ccc2[nH]cc(CCN3C(=O)c4ccccc4C3=O)c2c1)c1ccco1 | 24 | 0.8 | 0.2 | -1.9 | 76*
Cc1ccc(OCCCOc2cccc3cccnc23)cc1C | 72* | 0.3 | 2.8* | -2 | -183
COC(=O)Nc1ccc(S(=O)(=O)N2c3ccccc3CCC2C)cc1 (stereo unspecified) | 27 | 0.7 | 0.6 | -7.2* | 39
O=c1nc2ccccc2c2n1CC(CN1CCN(c3ccccc3F)CC1)N2 (stereo unspecified) | -1 | 1 | 0.6 | 0.55 | 36
CN(C)c1ccc(/C=C/c2ccncc2)cc1 | 98* | 0 | 0.2 | -3.7 | 78*
O=C(CN(Cc1ccccc1)S(=O)(=O)c1ccccc1)NC1CC1 | · | · | · | 0.36 | ·
CC(=O)OCC1OC(Sc2cccc3cccnc23)C(OC(C)=O)C(OC(C)=O)C1OC(C)=O (stereo unspecified) | -1 | 1 | 1 | 2 | 5
CCOC(=O)N1CCN(c2nc(SC)nc3sc4c(c23)CC(C)(C)OC4)CC1 | 87* | 0.1 | 0.2 | -4.7* | 81*
COC(=O)c1cc(=O)n(CCc2ccc(OC)cc2)c(=Nc2ccc(F)c(Cl)c2)s1 | 28 | 0.7 | 0.4 | -4.5 | 56*
Cc1c(C(=O)N2CCCCC2)sc(N)c1C#N | 19 | 0.8 | 0.8 | 0.53 | 18
O=C(COc1cnc2ccccc2n1)NCCC1=CCCCC1 | 55* | 0.5 | 0.7 | -0.0078 | 28
COC(C[C@H](O)[C@H](C)[C@H](O)COCc1ccccc1)OC | · | · | · | 0.75 | ·
CCn1nnc(-c2ccccc2NC(=O)c2ccc(-n3cnnn3)cc2)n1 | -3 | 1 | 0.6 | -1.1 | 37
CC1CC(=O)N(CC(=O)NCc2ccc3c(c2)OCO3)c2ccccc2S1 (stereo unspecified) | 100* | 0 | 0.6 | · | 42
COc1ccc(S(=O)(=O)Cc2ccc(C(=O)NCc3ccccn3)o2)cc1 | 3 | 1 | 0.7 | 1.1 | 33
CCCOc1ccc(N2C(=O)CC(S/C(N)=N/N=C(\C)c3cccs3)C2=O)cc1 (stereo unspecified) | 6 | 0.9 | 0.7 | -0.013 | 27
COc1ccc(C(=O)Nc2nc3ccc(S(C)(=O)=O)cc3s2)cc1 | · | · | · | -0.017 | ·
COC(=O)C1Cc2c([nH]c3ccccc23)CN1 (stereo unspecified) | 71* | 0.3 | 1.1 | 1.1 | -9
CCOCCCNC(=O)C1CCCCN1S(=O)(=O)c1ccc(F)cc1 (stereo unspecified) | 19 | 0.8 | 0.9 | 0.58 | 6
COCCn1c(SCC(=O)N2CCCCC2)nc2ccccc2c1=O | 23 | 0.8 | 0.8 | 0.0047 | 22
CCOC(=O)Cc1csc(NC(=O)COc2ccc3ccccc3c2)n1 | 53* | 0.5 | 0.5 | -10* | 47
O=C(c1ccc2c(c1)OCO2)N1CCN(c2ccccc2F)CC1 | 83* | 0.2 | 0.5 | 0.37 | 53*
O=Cc1ccc(N2CCCCCC2)cc1 | 89* | 0.1 | 0.7 | · | 30
CCc1ccc(N/C(SCc2ccccc2C)=C(/C#N)C(=O)NCc2ccco2)cc1 | 57* | 0.4 | 0.4 | -5.4* | 64*
O=c1[nH]c(Cc2ccccc2)nc2scc(-c3ccccc3)c12 | 15 | 0.9 | 0.6 | 0.84 | 35
SMILES | CYP2C19 inh | CYP2C19 act | CYP2C9 act | Cav3 T inh | CYP2C9 inhib
CC(C)(C)n1nnnc1C(c1ccccc1F)N1CCN(C2CCCC2)CC1 (stereo unspecified) | -9 | 1.1 | 1 | · | 3
COc1cccc(NC(=O)CN(c2cccc(F)c2)S(C)(=O)=O)c1 | 26 | 0.7 | 0.7 | 0.39 | 30
Cc1ccc(N(C(=O)c2ccccn2)C2(C(=O)NC3CCCC3)CCCCC2)cc1 | 37 | 0.6 | 0.1 | -0.03 | 93*
COc1ccc(/C=N/NC(=O)CC(=O)NCc2cccnc2)cc1 | -8 | 1.1 | 0.8 | 0.19 | 19
Cc1ccc(S(=O)(=O)NCc2ccc(C(=O)N3CCN(Cc4ccccc4)CC3)cc2)cc1 | 39 | 0.6 | 0.7 | -3.8 | 30
Clc1ccccc1CSc1nnc(-c2ccccn2)n1Cc1ccco1 | 0 | 1 | 0.9 | -3.1 | 7
Cc1ccccc1NC(=O)c1ccc2snnc2c1 | · | · | · | 0.97 | ·
CN(c1ccccc1)S(=O)(=O)c1ccc(C(=O)Nc2nccs2)cc1 | -6 | 1.1 | 0.9 | -0.034 | 6
CS(=O)(=O)N(CC(=O)NC1CCCCCC1)Cc1ccccc1 | 87* | 0.1 | 0.8 | 0.27 | 22
CCN(CC)c1ccc2cc(-c3nc4ccccc4[nH]3)c(=O)oc2c1 | 44 | 0.6 | 0.7 | -7.3* | 25
Cc1ccc(C(=O)N2CCC3(CC2)Oc2ccc(F)cc2C(=O)C32CC(c3cccnc3)=NO2)s1 (stereo unspecified) | · | · | · | -0.042 | ·
O=c1oc2ccccc2n1CCCOc1ccccc1 | 98* | 0 | 0.3 | -0.31 | 70*
Cc1cc(C)c(NN=c2c(=O)c3ccccc3c2=O)c(C)c1 | 4 | 1 | 0.8 | · | 18
Cc1nc2ncnn2c(C)c1Cc1ccc(Cl)cc1 | 95* | 0 | 0.3 | 1.6 | 73*
COc1ccc(OC(C)C(=O)N2CCOCC2)cc1 (stereo unspecified) | 15 | 0.8 | 1 | 0.29 | -3
O=C(NC1CCCC1)C(c1ccc(Cl)cc1)N1CCOCC1 (stereo unspecified) | 16 | 0.8 | 0.8 | -0.86 | 24
CN(CC(=O)N1CC=C(c2ccccc2)CC1)S(=O)(=O)c1cnc[nH]1 | 95* | 0 | 0 | 0.49 | 99*
CC1(C)Cc2noc(N)c2C(C)(C)N1OC(=O)c1ccccc1 | 100* | 0 | 0.4 | -1.3 | 57*
COc1ccc(N=C2C(=O)Nc3c(C)cccc32)cc1 | -2 | 1 | 0.9 | 0.068 | 5
CC(C)c1ccc(OCC(=O)NCc2ccco2)cc1 | 90* | 0.1 | 0.3 | -1.2 | 74*
Cc1ccc(S(=O)(=O)NCCSc2nnnn2-c2cc(C)ccc2C)cc1 | 61* | 0.4 | 1.4 | 0.0058 | -35
CCOC(=O)C(C)Sc1ncc(OC)c(Sc2ccc(Cl)cc2)n1 (stereo unspecified) | 45 | 0.5 | 0.2 | -4.6 | 83*
